Screening data from PubChem.
Only some compounds are listed: those with a hit (about 8.3% of all), similar ones and a draw of the others.
MCF10A rerep: inducers of DNA re-replication in MCF 10A breast cells; MCF 10A DNA re-replication, Hoechst nuclear intensity, 48 h; Potency, µM (series often up to 46.1 µM), without a hit: at the highest dose activity, positive = re-replication, usual class: activators; actives 2.9% (n = 350,000); note: potency is the fitted concentration of half-maximal effect; % of control where 0% means no effect; nearly all actives have a fitted effect of over 50% in size
SW480 rereplic: inducers of DNA re-replication in SW480 colon cancer cells; SW480 DNA re-replication, Hoechst DNA content imaging, 48 h; Potency, µM (titrated, usually from 46.1 µM), without a hit: at the highest dose re-replication activation, most hits filed as activators; actives 1.8% (n = 340,000); note: potency is the fitted concentration of half-maximal effect; % of control where 0% means no effect; nearly all actives have a fitted effect of over 55% in size
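Image-based read-out: total Hoechst fluorescence of nuclei (405 nm excitation, 500-530 nm emission), with hits raising the fraction of high-intensity nuclei. SW480 colon cells incubated 48 hr with compounds at 37 C.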
Chronic BCR inh: blocks chronic active B-cell receptor signaling. ABC-DLBCL IkBa-CBG/CBR reporter, luminescence ratio, 4 h. Potency, µM (doses to about 46.1 µM), for inactives: top-dose activity change, negative = inhibition, hits mostly inhibitors. actives 0.05% (n = 340,000). AID 493014; active = well fitted inhibition curve with a large enough effect in the signal ratio, with a control signal flat, not every such curve was filed as active; inconclusive = small, poorly fitted or top-dose-only effect, or effect the other way, or a change in a side signal; the % refers to the signal ratio;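 note: potency is the fitted concentration of half-maximal effect; plate controls were basal doxycycline-induced cells for no effect and cells given 10 µM MG132 for full effect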
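Concentration-response series (up to 46 uM) were applied to TMD8 dual-reporter cells for 4 h at 37C with doxycycline. Green/red ratio, after filter-overlap correction, defined %Activity; red signal alone was normalised to basal cells and zero luminescence.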
Giardia killer: Giardia lamblia killing; Giardia lamblia trophozoite viability; activity change, % at 7.66 µM, hits read low; actives 0.15% (n = 340,000); AID 540267; in the data active = activity change below about -80%; inconclusive = between about -30% and that limit;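 note: parasites exposed to compound for two days anaerobically before the ATP read; % is set by controls: 0 for no effect and ±100 for the full control effect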
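Giardia trophozoites, 100 cells per well, were exposed to compounds for 48 hrs at 37 deg C under anaerobic conditions; viability was then read as ATP content by bioluminescence after 15-30 min at room temperature.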
RORgamma inh: ROR gamma (mouse) transcription inhibition | Potency, µM (highest dose often 53.6 µM), for inactives: at the highest dose activity change, negative = inhibition, usual class: inhibitors | actives 5.4% (n = 310,000) | Drosophila S2 Gal4-RORgamma UAS-luciferase reporter, 20 h | P51450; note: potency is the fitted concentration of half-maximal effect; % is set by controls: 0 for no effect and ±100 for the full control effect; nearly all actives have a fitted effect of over 60% in size
Target sequence (P51450 whole entry, looked up, the tested form may be a part): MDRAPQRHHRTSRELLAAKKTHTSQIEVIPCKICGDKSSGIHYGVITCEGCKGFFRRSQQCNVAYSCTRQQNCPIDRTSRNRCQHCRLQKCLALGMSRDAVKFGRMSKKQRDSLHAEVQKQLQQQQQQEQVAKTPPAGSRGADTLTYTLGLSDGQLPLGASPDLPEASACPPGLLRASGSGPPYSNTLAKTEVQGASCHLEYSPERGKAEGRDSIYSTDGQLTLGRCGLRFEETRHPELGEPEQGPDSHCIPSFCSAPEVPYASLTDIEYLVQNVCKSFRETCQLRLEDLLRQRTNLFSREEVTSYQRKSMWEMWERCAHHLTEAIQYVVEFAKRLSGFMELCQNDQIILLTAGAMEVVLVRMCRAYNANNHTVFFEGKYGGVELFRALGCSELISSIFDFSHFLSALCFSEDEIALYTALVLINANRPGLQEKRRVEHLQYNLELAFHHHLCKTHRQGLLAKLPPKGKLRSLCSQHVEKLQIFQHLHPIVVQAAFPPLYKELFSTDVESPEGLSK
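Drosophila Schneider cells stably carrying a metallothionein-driven Gal4 DBD–ROR gamma fusion and a UAS-Photinus luciferase reporter were exposed to compound for 1 hr, then induced with copper sulfate (700 uM final) for 20 hr at ambient temperature before luminescence reading.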
VP16 counter: Gal4-VP16 reporter inhibition counter-screen | Drosophila S2 Gal4-VP16 UAS-luciferase, luminescence, 20 h | Potency, µM (doses to about 53.6 µM), inactives show top-dose activity, negative = inhibition, usual class: inhibitors | actives 3.5% (n = 310,000) | AID 2546;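 note: Gal4-VP16 expression switched on by copper sulfate through the metallothionein promoter; potency is the fitted concentration of half-maximal effect; % is set by controls: 0 for no effect and ±100 for the full control effect; nearly all actives have a fitted effect of over 50% in size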
Starred values were filed as active, the others as inactive; ? = inconclusive; nt = no result given; ! = not active in a repeat; [ ] = another dose, or the depositor's remark. Unless noted, calls come from the whole dose curve; as a rule, active = well fitted curve in the direction sought with a large enough effect; inconclusive = small, poorly fitted or top-dose-only effect, or another doubt; inactive = no such curve, though single readings can be large; an effect the other way counts as inactive or inconclusive.

SMILES	MCF10A rerep	SW480 rereplic	Chronic BCR inh	Giardia killer	RORgamma inh	VP16 counter
COc1ccc(NC(=S)NC(C)Cc2cccs2)cc1 (stereo not drawn)	9%	-6%	-24%	-4	14µM*	2.8µM*
COc1ccc(NC(=O)c2sc3nc(C)cc(C)c3c2N)c(OC)c1	?	15µM*	nt	-11	nt	nt
CCOc1ccc(/C=N/Nc2nc(N3CCCC3)nc(N3CCCC3)n2)cc1OC	2%	-4%	-1%	-1	13µM*	?
C[C@](N)(Cc1ccc(O)c(O)c1)C(=O)O	-54%	2.8µM*!	0%	-5	?	?
CCC(C)c1nc2c(c(N3CCC3=O)c1-c1ccccc1)CCCC2 (stereo not drawn)	-3%	0%	nt	22	nt	nt
CCOc1cc(CNc2ccc(N3CCOCC3)cc2)cc(Br)c1OCC	?	?	-7%	-3	166%	-18%
CC/C(=N\NC(=S)Nc1cccc(C)c1)c1ccccc1	-10%	?	?	-7	?	?
CCn1c(C)c(/C=N/Nc2nc3ccccc3s2)c2ccccc21	11%	?	?	-10	5µM*	?
C=C[C@@H]1c2ccccc2N(S(=O)(=O)c2ccc(C)cc2)[C@H](c2ccc(OC(C)=O)cc2)C1(C#N)C#N	?	?	1%	-7	nt	nt
O=C(Nc1nonc1-c1ccc(Cl)cc1)c1ccccc1	1%[9.22 µM]	?	3%	11	11µM*	?
O=C(NC(=S)NCc1ccccc1)c1ccc2c(c1)OCO2	19%	-5%	15%	-3	7.9µM*	11µM*
COc1ccc(/C=N/NC(=S)NC2CCS(=O)(=O)C2)cc1 (stereo not drawn)	6%	-3%	?	-4	7.1µM*	4.5µM*
CCOc1ccccc1N(CC(=O)NCC1CCCO1)C(=O)CCC(=O)Nc1ccccn1 (stereo not drawn)	4%	-4%	9%	-3	35µM*	-18%
CC(C)c1ccc(OCC(=O)NC2=NCCS2)cc1	1%	-4%	?	11	14µM*	-22%[10 µM]
O=C(NNC(=S)NC(=O)c1cccc([N+](=O)[O-])c1)c1ccc(O)cc1	16%	-1%	?	-3	13µM*	13µM*
C=C(C)C(=O)Oc1ccc(N=Nc2ccc(C)cc2)ccc1=O	16µM*	?	nt	-6	nt	nt
COCc1ccc(C(=O)N2CCCC(CCC(=O)NCc3ccccc3F)C2)o1 (stereo not drawn)	13µM*	12µM*	?	-8	2%	6%
COc1ccccc1C(=O)Nc1nsc(-c2ccccc2)n1	6%	-10%	?	-2	1%	-6%
CCN(C(=O)c1ccc(C(C)(C)C)cc1)c1nnc(Cn2nnc3ccccc32)s1	29%	?	?	-13	?	5.6µM*
Cc1ccc(Cn2ccc(=O)c(OCc3c(Cl)cccc3Cl)c2C)cc1	?	-3%[9.22 µM]	?	24	?	?
COc1ccc(/C=N\N=C2/SC(CC(=O)O)C(=O)N2c2ccc(O)cc2)cc1 (stereo not drawn)	16µM*	1%	0%	-10	-14%	-2%
Cc1cc(OC(=O)c2cccc([N+](=O)[O-])c2)c(C)cc1CN1CCOCC1	?	1%	6%	-4	nt	nt
COc1cccc(-c2nc(NCCN3CCOCC3)c3ccccc3n2)c1	nt	nt	nt	nt	10%	5%
COc1ccccc1/C(O)=C(\C#N)c1nc2ccccc2[nH]1	0%	-5%	9%	2	1.4µM*	-7%
COc1ccc(S(=O)(=O)NCc2cccs2)cc1	3%	1%	?	-8	-12%	-3%
SMILES	MCF10A rerep	SW480 rereplic	Chronic BCR inh	Giardia killer	RORgamma inh	VP16 counter
COc1ccc(OCC(=O)N/N=C2\CCCc3ccccc32)cc1	-1%	10%	-22%	-9	?	-5%
Cc1noc(C)c1C(=O)OCC(=O)c1c[nH]c2ccccc12	0%	1%	0%	-6	26%	20%
Cc1ccc(S(=O)(=O)N/N=C/c2ccccc2O)cc1[N+](=O)[O-]	12%	-1%	?	10	-24%	4%
CC(=O)c1c(N2CCN(Cc3ccccc3)CC2)nc(=S)n(Cc2ccccc2)c1C	15%	?	-3%	34	-10%	?
Cc1ccc(O)c(C2=Nc3ccccc3C2(C)C)c1	5%	8%	1%	-11	13%	-6%
COc1ccc(NC(=O)CCc2ccc(OC)c(OC)c2)cn1	-3%	-39%	6%	15	-22%	3%
Cc1ccc(NC(=S)/N=C(\N)Nc2nc(C)c3ccccc3n2)cc1C	12%	1%	?	-6	1µM*	1µM*
CC(C)(C)C(=O)NCC12C=CC(O1)C1C(=O)N(c3ccccc3)C(=O)C12 (stereo not drawn)	?	?	1%	4	?	?
COc1ccc(NC(=O)Cc2ccccc2)cn1	1%	1%	13%	-20	23%	4%
CN(C(=O)c1cccc(NC(=O)Cc2ccc(NC(=O)C3CCN(C(=O)C4CCC4)CC3)cc2)c1)C1CCCC1	?	?	nt	-14	nt	nt
CN(C(=O)CSc1nc2ccccc2n1CCc1ccccc1)C1CCS(=O)(=O)C1 (stereo not drawn)	0%	8%	9%	1	16µM*	?
CC(C)Nc1nc(-c2cccnc2)nc(-c2ccc(Cl)cc2)c1C#N	23µM*	21%	?	-2	-4%	13%
COc1ccc(C(=O)c2cc(OC)c(OC)c(OC)c2)cc1OC	3.7µM*	3.7µM*	nt	-14	nt	nt
O=C(COc1ccc(Cl)cc1)Nc1nnc(-c2ccco2)o1	5%	-3%	-2%	-10	11µM*	?
O=c1c(-c2ccc(F)cc2)nc2cnc(N3CCOCC3)nc2n1C1CC1	nt	nt	nt	nt	-12%	-4%
C/C(=N\Nc1ccc([N+](=O)[O-])cc1)c1cc2ccccc2o1	2.9µM*	24%	?	22	?	-14%
O=C(CNC(=O)c1cccs1)Nc1cccc(S(=O)(=O)N2CCOCC2)c1	2%	12%	-4%	-2	nt	nt
CNS(=O)(=O)c1cccc(C(=O)OCC(=O)/C=C2/N(C)c3ccccc3C2(C)C)c1	?	3%	-6%	14	?	0.4µM*
